Each sequence was assayed against HNRNPL (assay: pooled miR-30 sensor sort-seq; sequence = guide strand). Conditions: shRNA.
For TTAAGGTTAAGTAAGCCTCTAC, the sensor-assay potency score (higher = more potent) was 0.152.
For ATAGTGTAAAGAACATCCGTGG, the sensor-assay potency score (higher = more potent) was -0.231.
Work on TTAAAAGTGAAGGTTAATCTTG yielded a sensor-assay potency score (higher = more potent) of -0.688.
TTGAACTGAGTCAAATTCCACC was tested, and the sensor-assay potency score (higher = more potent) was -0.367.
For TAGTGTAAAGAACATCCGTGGT, the sensor-assay potency score (higher = more potent) was -0.214.
In the case of TAAAAGTGAAGGTTAATCTTGG, the sensor-assay potency score (higher = more potent) is reported as 0.553.
TTGAACACATTCAAGCGTGTAG was tested, and the sensor-assay potency score (higher = more potent) was 0.215.
TTCTTGAACACATTCAAGCGTG was tested, and the sensor-assay potency score (higher = more potent) was -0.271.

These sequences were tested against HNRNPU in the same assay as above. Conditions: shRNA.
TTTCATCAAACTTTTCTCCATA was tested, and the sensor-assay potency score (higher = more potent) was -0.817.
For TTGAGTAACTACCACGGCCAGG, the sensor-assay potency score (higher = more potent) was -1.38.
TTCTTCTTCAACAGGTGGCTGA was tested, and the sensor-assay potency score (higher = more potent) was -0.158.
In the case of TAAAATTTCGCTTCTTTCGGGC, the sensor-assay potency score (higher = more potent) is reported as 0.159.
Work on AACTACAACAGCTTTTCGCTGG yielded a sensor-assay potency score (higher = more potent) of 0.276.
Sequence TTTGCTTCTTAAAACCTGCCAC has a sensor-assay potency score (higher = more potent) of 0.467.
TTATCCATAATAGTATTTGTGC gave a sensor-assay potency score (higher = more potent) of -0.391.
In the case of TTCATCTCAAAACACACTTTGC, the sensor-assay potency score (higher = more potent) is reported as -0.868.
Work on TTGCTTATAGTCTTCATCTTTT yielded a sensor-assay potency score (higher = more potent) of -0.867.
Sequence TTCTTCCTTATATTGCTCCAAG has a sensor-assay potency score (higher = more potent) of -1.21.
In the case of TATTGCTTTTCTTTGAGCCAGT, the sensor-assay potency score (higher = more potent) is reported as -0.865.

What follows are sequences tested against HOOK2 in the same assay as above. Conditions: shRNA.
TTTTTCTCGCAACTGATGGCAC was tested, and the sensor-assay potency score (higher = more potent) was -0.412.
TACTAGGCTCCGTAAGACCATC was tested, and the sensor-assay potency score (higher = more potent) was -1.58.
TTCCATGGTCTGCATGACCATG showed a sensor-assay potency score (higher = more potent) of -1.55.
TCACTTAGGAAATAGTACCTGC gave a sensor-assay potency score (higher = more potent) of -0.233.
TCCTCTGCAACTCCAGATCTGC gave a sensor-assay potency score (higher = more potent) of -1.56.
TTCTGACACAGGATGCGCCAGG was tested, and the sensor-assay potency score (higher = more potent) was -0.785.
TGGAACGTCTGTAACCAGGTGA showed a sensor-assay potency score (higher = more potent) of 0.0642.
Work on TCAGCTTCCAGTTGGGACCTGG yielded a sensor-assay potency score (higher = more potent) of -0.00912.
ATGGTCTGCATGACCATGCGGG was tested, and the sensor-assay potency score (higher = more potent) was -1.25.
For TTAGGAAATAGTACCTGCGGGA, the sensor-assay potency score (higher = more potent) was -0.0973.
TTTCTCAAAGTCCATCTCCAGG was tested, and the sensor-assay potency score (higher = more potent) was -1.2.
TACGTCTCTGGTGACAGGGAGT showed a sensor-assay potency score (higher = more potent) of -0.714.

What follows are sequences tested against HOXA6 in the same assay as above. Conditions: shRNA.
TTATCAGAATAGAAACACGAGG gave a sensor-assay potency score (higher = more potent) of -1.05.
TTGATGAGCTTGTTTTCCTTTT was tested, and the sensor-assay potency score (higher = more potent) was -0.78.
In the case of TGTACTTCCGGTCGGCGCCTTC, the sensor-assay potency score (higher = more potent) is reported as -0.845.
Work on TTGGTAGAAACAAGGTGAGGTG yielded a sensor-assay potency score (higher = more potent) of -0.106.
Work on TTGGACTGTTGGTAGAAACAAG yielded a sensor-assay potency score (higher = more potent) of -1.21.
Sequence TTGTACTGCTGCTCGGGAGAAA has a sensor-assay potency score (higher = more potent) of -0.818.
TGTTGGTAGAAACAAGGTGAGG gave a sensor-assay potency score (higher = more potent) of -1.56.
TATCAGAATAGAAACACGAGGC was tested, and the sensor-assay potency score (higher = more potent) was -0.218.
For TTGTCCGGGAGACTCGACGCCC, the sensor-assay potency score (higher = more potent) was -0.988.

— the OligoGym collection
Also: reference of the scale not given here.
